13 molecules from PubChem BioAssay (NCI) can be followed below.

Structures are written as SMILES. About 83,000 compounds went through this panel and 20% of them were active in at least one assay; those are over-represented in the sample as a whole.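 Values shown are percent growth following 48 h exposure of cells in 96-well plates to a single concentration of compound; below 10 was considered active.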 Values without a mark were called inactive. Calls of active or inactive are those of the source.

Among the test systems are NCI-H23 lung; NCI-H226 lung; NCI-H322M lung; HOP-62 NSCLC; NCI-H460 lung; HOP-92 NSCLC; NCI-H522 lung; A549/ATCC NSCLC; 786-0 renal; COLO 205 colon.
Holding throughout (assay): NCI-60 one-dose screen, 48 h (100 = growth as untreated, 0 = no growth, -100 = all killed)
Common to all, as to conditions: 10 µM unless noted

For `O=C(CSc1nc2sc3c(c2c(=O)n1-c1ccc(Cl)cc1)CCCC3)N/N=C/C=C/c1ccccc1`, the growth was -74.7% (active) in the test with NCI-H23 lung; -36.1% (active) in the test on NCI-H226 lung; 34.8% in the test on NCI-H322M lung; -71.3% (active) with HOP-62 NSCLC; -16.9% (active) in the test with NCI-H460 lung; 9.97% (active) in the test on HOP-92 NSCLC. Besides, the growth with NCI-H522 lung is 2.3% (active); in the test on A549/ATCC NSCLC, -18.3% (active); with 786-0 renal it was -45.2% (active); in the test with COLO 205 colon, -45.4% (active).

For `O=C1Nc2cc(-c3ccc(NS(=O)(=O)c4ccc(-c5ccccc5)cc4)cc3)ccc2/C1=C/c1ccc[nH]1`, the growth with NCI-H23 lung is 4.1% (active); in the test on NCI-H226 lung, 66.5%; with NCI-H322M lung, 47.3%; with HOP-62 NSCLC, 75.9%; in the test on NCI-H460 lung, 3.38% (active); with HOP-92 NSCLC, 16.1%. The growth in the test with NCI-H522 lung is -11.8% (active); with A549/ATCC NSCLC, 10.5%; with 786-0 renal, 58.4%; in the test on COLO 205 colon, 0.446% (active).

In the case of `COc1ccc2[nH]c(O)c(N=Nc3nc(-c4ccc(C#N)cc4)cs3)c2c1`, the growth in the test on NCI-H23 lung is 55.9%; in the test on NCI-H226 lung, 98.4%; with NCI-H322M lung it was 83.9%; in the test on HOP-62 NSCLC it was 77.5%; in the test on NCI-H460 lung, 29.2%; in the test with HOP-92 NSCLC, 25.1%. Further, the growth in the test on NCI-H522 lung is 65.4%; in the test on A549/ATCC NSCLC it was 51.8%; with 786-0 renal, -73.4% (active); with COLO 205 colon, 86%.

For the molecule `c1ccc(CSc2nnc(-c3ccc4nc(-c5ccccc5)[nH]c4c3)o2)cc1`, the growth is 68% with NCI-H23 lung; -40.1% (active) with NCI-H226 lung; 35.9% in the test with NCI-H322M lung; -3.53% (active) in the test on HOP-62 NSCLC; -41.3% (active) with NCI-H460 lung; 32.2% in the test on HOP-92 NSCLC. In addition, the growth in the test on NCI-H522 lung is 33.7%; in the test on A549/ATCC NSCLC, -12.4% (active); in the test with 786-0 renal it was -17.3% (active); with COLO 205 colon it was 78.3%.

`COc1ccc(N=Nc2c(N)nn3c(-c4cc5ccccc5oc4=O)ccnc23)cc1`: the growth with NCI-H23 lung was 36.6%; with NCI-H226 lung it was 3.29% (active); in the test with NCI-H322M lung it was 63.4%; with HOP-62 NSCLC, 14.7%; in the test on NCI-H460 lung, 17.2%; with HOP-92 NSCLC it was 34.3%. In addition, the growth is 72.7% with NCI-H522 lung, 59.4% in the test on A549/ATCC NSCLC, 15.6% in the test with 786-0 renal and 63.9% with COLO 205 colon.

Regarding `c1n[nH]cc1-c1nc2ccc3[nH]ncc3c2c2c1CC1(CCOCC1)CC2`, the growth with NCI-H23 lung was 44.2%; with NCI-H226 lung, 27.3%; in the test on NCI-H322M lung, 48.6%; in the test with HOP-62 NSCLC it was 55.5%; in the test on NCI-H460 lung, 29.4%; in the test on HOP-92 NSCLC, 70.7%. The growth is 7.31% (active) in the test with NCI-H522 lung, 44.7% in the test with A549/ATCC NSCLC, 48.2% with 786-0 renal and 30.3% in the test on COLO 205 colon.

Regarding `Cn1cc(-c2cc(N)n3nc(-c4c[nH]c5ccc(Cl)cc45)cc3n2)c2cccnc21`, the growth is -75.7% (active) in the test with NCI-H23 lung; -58.4% (active) in the test with NCI-H226 lung; -83.6% (active) in the test on NCI-H322M lung; -88.9% (active) in the test with HOP-62 NSCLC; -47% (active) in the test on NCI-H460 lung; -70.5% (active) in the test on HOP-92 NSCLC. The growth in the test on NCI-H522 lung is -82.1% (active); in the test with A549/ATCC NSCLC, -77.2% (active); with 786-0 renal, -92.5% (active); in the test on COLO 205 colon it was -83.1% (active).

`Cc1nn(-c2ccccc2)c2nc(C)n(C(=O)N/N=C/c3cccc([N+](=O)[O-])c3)c(=O)c12`: the growth was 77.7% with NCI-H23 lung; 105% with NCI-H226 lung; 91.7% in the test with NCI-H322M lung; 98.6% in the test on HOP-62 NSCLC; 93.7% in the test with NCI-H460 lung; 103% with HOP-92 NSCLC. Moreover, the growth is 47.4% in the test with NCI-H522 lung, 83.7% in the test on A549/ATCC NSCLC, 108% in the test on 786-0 renal and 117% in the test with COLO 205 colon.

Take `Cc1cc(C2(c3cc(C)c(OCC(O)CNc4c(C)n(C)n(-c5ccccc5)c4=O)cc3C(C)C)OC(=O)c3ccccc32)c(C(C)C)cc1OCC(O)CNc1c(C)n(C)n(-c2ccccc2)c1=O` (stereo not given): the growth is 34.7% in the test on NCI-H23 lung; 42% in the test on NCI-H226 lung; 61% with NCI-H322M lung; 52% with HOP-62 NSCLC; 18.2% in the test with NCI-H460 lung; -9.82% (active) in the test on HOP-92 NSCLC. For the same molecule, the growth with NCI-H522 lung was 8.24% (active); in the test on A549/ATCC NSCLC, 22.4%; in the test with 786-0 renal, 24.2%; in the test with COLO 205 colon it was 10.6%.

For the molecule `c1n[nH]cc1-c1nc2ccc3[nH]ncc3c2c2c1CC1(CC2)COC1`, the growth in the test with NCI-H23 lung was 62%; in the test with NCI-H226 lung, 66%; in the test on NCI-H322M lung, 64%; in the test on HOP-62 NSCLC it was 77.7%; in the test on NCI-H460 lung, 73.4%; with HOP-92 NSCLC it was 92.1%. Besides, the growth with NCI-H522 lung was -24.6% (active); with A549/ATCC NSCLC, 95.9%; in the test with 786-0 renal, 60.6%; with COLO 205 colon, 24.6%.

With `COc1ccccc1Nc1nnc(-c2c[nH]c3ccccc23)o1`, the growth is 12.6% in the test with NCI-H23 lung; 47.1% with NCI-H226 lung; 43.5% in the test on NCI-H322M lung; 26.3% with HOP-62 NSCLC; 10.8% in the test with NCI-H460 lung; 16.1% in the test on HOP-92 NSCLC. Besides, the growth in the test on NCI-H522 lung was -31.5% (active); in the test with A549/ATCC NSCLC, 21.9%; in the test with 786-0 renal it was 9.22% (active); in the test with COLO 205 colon it was -38.8% (active).

`COc1ccc(-c2nc3ccccc3n2CC(=O)N=Nc2c(O)[nH]c3ccc(OC)cc23)cc1`: the growth in the test on NCI-H23 lung was 89.7%; with NCI-H226 lung it was -18.8% (active); in the test on NCI-H322M lung it was 89.4%; with HOP-62 NSCLC it was 67.4%; in the test with NCI-H460 lung it was 10.5%; in the test on HOP-92 NSCLC, -7.89% (active). The growth with NCI-H522 lung is 47.8%; with A549/ATCC NSCLC, 37%; with 786-0 renal, 42.4%; in the test with COLO 205 colon, 36%.

Take `COc1ccc(NC(=O)Cn2c(/C=C/c3cccc(Br)c3)nc3ccccc3c2=O)cc1`: the growth in the test on NCI-H23 lung is 59.3%; in the test on NCI-H226 lung, 6.61% (active); with NCI-H322M lung, 58.1%; in the test on HOP-62 NSCLC it was 2.11% (active); in the test with NCI-H460 lung, 32%; in the test with HOP-92 NSCLC it was 11%. Besides, the growth in the test with NCI-H522 lung was 42.6%; in the test on A549/ATCC NSCLC, 16.5%; in the test on 786-0 renal, -44.4% (active); in the test on COLO 205 colon, 70.4%.
